Bioassay records: PubChem BioAssay, several laboratories
Peg3 prom inh-1 – reduces Peg3 promoter-driven luciferase expression in HeLa; inhibition, % at 20 µM; AID 588405; HeLa PEG-Prom luciferase reporter, luminescence, overnight; 360,000 tested, 1.7% active;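 active means inhibition of at least 50% at 20 µM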
CF NFkB inh – blocks PAF-induced NF-kB reporter in cystic fibrosis cells. KKLEB NF-kB-GFP reporter, GFP fluorescence overnight. inhibition, % at 5 µM. 360,000 tested, 0.86% active. AID 588850;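 active means at least 50% inhibition at 5 µM, scaled per plate between neutral and stimulator controls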;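 further: PAF is a Pseudomonas aeruginosa culture filtrate used as stimulus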
KKLEB tox – CF airway cell cytotoxicity counter-screen | KKLEB CF airway cells viability, ATPlite luminescence, overnight; active compounds read low; cells stimulated with P. aeruginosa culture filtrate | activity change (cytotoxicity), % at 5 µM | 360,000 tested, 0.36% active | AID 602141;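 active means corrected activity change at or below -50% at 5 µM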
LMP1 NFkB inh – Epstein-Barr LMP1 NF-kappaB reporter inhibition. LMP1-induced NF-kappaB luciferase reporter cells, luminescence. inhibition, % at 12.5 µM. 350,000 tested, 0.69% active; in the data active means inhibition above about 41%
Shn3 3UTR inh – inhibitors of Schnurri-3 3'UTR reporter in osteoblasts; 360,000 tested, 0.52% active; AID 588674; inhibition, % at 12.5 µM; Clone20 osteoblast Shn3 3'UTR firefly luciferase, 24 h;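 active means mean inhibition of at least 75% with every replicate also reaching 75%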
HIF-2a inh – blocks HIF-2a reporter activity. 786-0 RCC cells HIF-2a reporter, luciferase luminescence, overnight. inhibition, % at 18.8 µM. 360,000 tested, 0.72% active;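 active means inhibition of the luminescence signal of 40% or more relative to plate controls, in a single-dose primary screen at 18.75 µM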
Peg3 prom inh-2 – confirmation of Peg3 promoter inhibitors. shares compounds with Peg3 prom inh-1. 1,300 tested, 84% active. HeLa PEG-Prom luciferase reporter, luminescence, overnight. inhibition, % at 20 µM;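 active means at 20 µM dose, 40% or more inhibition averaged across four replicates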
CF NFkB inh conf – CF NF-kB inhibition confirmation, single concentration | shares compounds with CF NFkB inh | inhibition, % at 5 µM | KKLEB CF airway cells, PAF-induced NF-kB-GFP fluorescence, overnight | 1,300 tested, 64% active; in the data active means inhibition above about 40%;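 further: stimulus PAF is a Pseudomonas aeruginosa filtrate and not platelet activating factor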
Mdm2-MdmX confirm – confirmation of inhibitors of human Mdm2/MdmX interaction, set 2. shares compounds with HIF-2a inh. SaOS-2 split-luciferase Mdm2/MdmX complementation, luminescence. inhibition, % at 8 µM. 740 tested, 99% active. AID 504601;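 active means mean inhibition of the luminescence signal across two replicates at or above 26 percent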
HIF-2a conf – confirmation of HIF-2a inhibitors; AID 651580; shares compounds with HIF-2a inh; 786-0 RCC cells, HIF-2a luciferase reporter luminescence, overnight; inhibition, % at 18.8 µM; 1,800 tested, 56% active;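 active means mean inhibition across four replicates of at least 40 percent at the single tested concentration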
HIF-1a cs – inhibits HIF-1a reporter, a counter-screen for HIF-2a inhibitors; shares compounds with HIF-2a inh; MiaPaCa-2 HIF-1a luciferase reporter, desferoxamine, overnight; AID 651589; inhibition, % at 18.8 µM; 1,800 tested, 72% active;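 active means mean inhibition of the reporter signal across four replicates at the single tested dose of 50% or more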
Numbers stand for hits; 0 = inactive; - = not tested or not shown. A selection: hits, their analogues and other compounds. The true share with any hit is near 2.9%.

SMILES	Peg3 prom inh-1	CF NFkB inh	KKLEB tox	LMP1 NFkB inh	Shn3 3UTR inh	HIF-2a inh	Peg3 prom inh-2	HIF-2a conf	HIF-1a cs	others
O=C1c2ccccc2S(=O)(=O)N1Cc1nc2ccccc2s1	93	0	0	76	0	67	58	76	75
CCC(C)NC(=O)c1oc2ccc(S(=O)(=O)N3CCC4(CC3)OCCO4)cc2c1C (stereo unspecified)	0	0	0	0	0	0	-	-	-
C/C(=N\Nc1ccc2nncn2n1)c1ccccn1	60	0	0	-	90	0	60	-	-	Mdm2-MdmX confirm=83
O=C(CCl)N1N=C(c2ccco2)CC1c1cccs1 (stereo unspecified)	90	58	0	66	0	40	78	0	73	CF NFkB inh conf=0
COc1cccc(NC(=O)c2nc(S(C)(=O)=O)ncc2Cl)c1	108	88	0	0	97	68	98	65	0	CF NFkB inh conf=61;Mdm2-MdmX confirm=101
Cc1ccc(-c2nnc(SCC(=O)Nc3ccccc3F)o2)cc1	89	0	0	79	0	77	85	89	96
O=S(=O)(Nc1cccc2ccccc12)c1cccs1	0	0	0	0	0	0	-	-	-
C(=NN1CCCCCC1)c1ccc2ccccc2n1	91	0	-84	84	86	87	96	97	103
N#CC1=C(N)SC(N)=C(C#N)C1c1ccnc2ccccc12	0	0	0	0	0	0	-	-	-
Cc1cc2c(c(/C=C/C(=O)c3ccccc3)c1)OC1(C=C2)Oc2ccccc2C(=O)N1C (stereo unspecified)	80	62	0	0	93	80	99	62	105	CF NFkB inh conf=0
O=C(Nc1ccc(S(=O)(=O)NC2=NCCCCC2)cc1)c1ccc([N+](=O)[O-])s1	69	0	0	0	0	60	77	0	106
Cc1ccc(CNC(=O)CN2C(=O)NC3(CC(C)CC(C)(C)C3)C2=O)cc1 (stereo unspecified)	0	0	0	0	0	0	-	-	-
CC(=O)C(=Cc1cccc(C#N)c1)C(=O)c1ccccc1	104	56	0	-	0	94	0	0	87	CF NFkB inh conf=0
Cc1cccc(-c2noc(-c3ccc4c(c3)OCO4)n2)c1	0	0	0	0	0	0	-	-	-
O=C(OCC(F)(F)F)c1cccc(COc2ccc3ccccc3c2)c1	73	0	0	79	0	83	77	90	0
CC1CNCCN1S(=O)(=O)c1cccc2cnccc12 (stereo unspecified)	0	0	0	0	0	0	-	-	-
Cn1nccc1C(=O)Oc1cccc(/C=N/NC(=O)c2ccccc2O)c1	0	0	0	0	0	0	-	-	-
COc1ccc(OCc2cccc(C(=O)O)c2)cc1	96	0	0	86	94	93	90	97	0	Mdm2-MdmX confirm=93
O=C(O)c1ccc2nc(-c3ccccc3)sc2c1	87	0	0	0	0	78	46	62	0
COC(C/C=C/C(=O)COCc1ccccc1)OC	0	0	0	0	0	0	-	-	-
O=S1(=O)CC(N2CCN(CCO)CC2)CN1Cc1cn(Cc2ccccc2)nn1 (stereo unspecified)	-	-	-	-	-	0	-	-	-
Cc1cc2sc3ccc(C#CC4(O)CCCCC4)cc3c(=O)c2cc1C	99	0	0	78	94	93	97	97	103	Mdm2-MdmX confirm=101
COc1ccc(N2CCN(S(=O)(=O)CCNC(=O)c3cc(=O)c4ccccc4o3)CC2)cc1	0	0	0	0	0	0	-	-	-
O=C(Nc1nc(-c2cccc3ccccc23)cs1)c1ccc2c(c1)S(=O)(=O)c1ccccc1C2=O	0	0	0	0	0	0	-	-	-
COC(=O)c1nn(-c2ccc3c(c2)CCN3C(C)=O)cc1O	90	0	0	55	0	78	84	0	0
SMILES	Peg3 prom inh-1	CF NFkB inh	KKLEB tox	LMP1 NFkB inh	Shn3 3UTR inh	HIF-2a inh	Peg3 prom inh-2	HIF-2a conf	HIF-1a cs	others
COc1ccc(CCNC(=O)CSc2nnc3ccc(-c4ccccn4)nn23)cc1	0	0	0	0	0	0	-	-	-
CNC(=O)COC(=O)c1ccccc1C(=O)c1ccc(Cl)c([N+](=O)[O-])c1	100	90	0	0	0	71	99	0	104	CF NFkB inh conf=112
Cc1ccc2nc(-c3ccccc3)cn2c1	89	0	0	72	0	73	78	89	84
O=C1CCCCC1Sc1nnc(-c2ccc3c(c2)OCO3)o1 (stereo unspecified)	85	0	0	56	0	69	74	86	92
CC(C)COC(=O)N(C)C[C@@H]1OCc2cnnn2CCCC(=O)N([C@H](C)CO)C[C@H]1C	0	0	0	0	0	0	-	-	-
c1ccc(-c2noc(-c3ccc4c(c3)OCO4)n2)nc1	87	0	0	78	0	80	81	85	87
CC(=O)Nc1ccc(NC(=O)c2nc(S(=O)(=O)Cc3cccc(C)c3)ncc2Cl)cc1	102	102	0	0	97	0	96	-	-	CF NFkB inh conf=82;Mdm2-MdmX confirm=103
Cc1ccc(C)c(CN2CCC(CNC(=O)Nc3cccc(Cl)c3C)CC2)c1	0	0	0	0	0	0	-	-	-
Cc1cc(C)c2ccc(N)nc2c1O	70	0	0	0	0	0	58	-	-	Mdm2-MdmX confirm=89
CC1CCCN(C(=O)CN2C(=O)NC(C)(c3ccc4ccccc4c3)C2=O)C1 (stereo unspecified)	0	0	0	0	0	0	-	-	-
COc1cc2nc(N(CCCN(C)C)C(=O)c3ccc(C(=O)c4ccccc4)cc3)sc2cc1OC	0	0	0	0	0	0	-	-	-
c1cc(-c2ccc(CN3CCOCC3)cc2)n2ccnc2c1	0	0	0	-	0	0	-	-	-
COC(=O)CCSc1cc(NCCOC(C)=O)c([N+](=O)[O-])c2nonc12	0	0	0	0	0	0	-	-	-
O=C(Nc1cc(S(=O)(=O)N2CCOCC2)ccc1Cl)c1cc([N+](=O)[O-])ccc1Cl	109	0	0	0	0	62	84	50	0
COc1ccc(C2/C=C\CN(C(=O)C3CCCC3)CC(=O)N2Cc2ccc(F)cc2)cc1 (stereo unspecified)	0	0	0	0	0	0	-	-	-
CC(C)(C)c1ccc(Cn2c(=O)cnc3ccccc32)cc1	86	0	0	63	0	62	77	66	86
CC(NC(=O)c1ccc([N+](=O)[O-])o1)C12CC3CC(CC(C3)C1)C2 (stereo unspecified)	86	100	-70	0	0	64	77	0	103
